Drawing on PubChem BioAssay AID485272 (The Scripps Research Institute Molecular Screening Center, 2010), this text covers inhibition for 27 molecules.

Usually inhibition stands for the relative decrease from the control value, in per cent.

The structures appear in SMILES notation. The whole screen tested about 330,000 compounds, of which about 1,300 (0.39%) were called active.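 The calls were made as follows: active = percent inhibition above a cutoff equal to the mean of all tested compounds plus 3 SD (cut at about 15% in these data); inactive = the rest.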 Only a selection was taken, and actives are over-represented in it overall.

This assay deals with Protein-arginine deiminase type-4 (Homo sapiens) (UniProt Q9UM07). The experiment in a line: human PAD4 inhibitors, primary screen, biochemical, fluorescence polarization, 1536-well format (AID 485272).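 Also: 0% = PAD4 with RCA probe and DMSO and 100% = probe without PAD4.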 Particulars: recombinant PAD4, RCA probe fluorescence polarization; at 6.36 µM; active compounds read high. For orientation: In fluorescence polarisation assays a small probe gives low polarisation when free and higher when bound to something large.
Sequence of Protein-arginine deiminase type-4 (Homo sapiens) (Q9UM07 whole entry, looked up): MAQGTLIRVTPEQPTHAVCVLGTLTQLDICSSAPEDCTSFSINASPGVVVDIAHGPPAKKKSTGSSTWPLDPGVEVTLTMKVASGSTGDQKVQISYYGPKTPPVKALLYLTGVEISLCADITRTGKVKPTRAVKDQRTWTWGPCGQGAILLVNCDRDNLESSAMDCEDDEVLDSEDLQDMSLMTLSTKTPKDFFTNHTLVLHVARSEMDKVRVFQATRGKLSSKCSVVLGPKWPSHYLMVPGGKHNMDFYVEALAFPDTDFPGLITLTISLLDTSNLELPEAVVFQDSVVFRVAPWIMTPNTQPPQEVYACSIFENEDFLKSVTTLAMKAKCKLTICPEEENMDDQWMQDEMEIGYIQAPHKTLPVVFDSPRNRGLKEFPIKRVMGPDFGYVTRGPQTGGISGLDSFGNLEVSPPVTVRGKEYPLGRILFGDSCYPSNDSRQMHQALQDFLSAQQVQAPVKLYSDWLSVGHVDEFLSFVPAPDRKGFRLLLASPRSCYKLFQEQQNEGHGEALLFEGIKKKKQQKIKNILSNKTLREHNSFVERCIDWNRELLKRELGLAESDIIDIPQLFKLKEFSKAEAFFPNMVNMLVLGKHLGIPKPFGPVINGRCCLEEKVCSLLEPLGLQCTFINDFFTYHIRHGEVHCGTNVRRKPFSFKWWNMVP
With `CCOc1ccc(NS(=O)(=O)c2ccc(Cl)c(C(=O)N(C)Cc3cccnc3)c2)cc1`, the inhibition is 6.71% (inactive).
The value for `CCOC(=O)CSc1nncc2ccc(OC)c(OC)c12` was -1.97% (inactive); that for `CC(=O)Oc1ccc(N(C(C)=O)S(=O)(=O)c2ccc3ccccc3c2)cc1Br` was -0.04% (inactive); that for `CCOc1[nH]n(-c2ccc(Cl)cc2)c(=O)c1C=Nc1ccc(O)cc1` was 26.1% (active).
`Nc1ccc2nc3c(=O)[nH]c(=S)[nH]c3nc2c1`: the inhibition was 31.8% (active).
In the case of `c1ccc2c(c1)OCCOCCOCCO2` it was 0.83% (inactive); in that of `COc1ccc(NC(=O)c2ccccc2[N+](=O)[O-])cc1OC`, 0.28% (inactive); in that of `CSc1ccc(/C=C2\NC(=O)NC2=O)cc1`, -0.37% (inactive).
The value for `COc1ccc(S(=O)(=O)N2CCOCC2)cc1NC(=O)COc1ccccc1` was 6.68% (inactive).
The value for `Cc1cc(=O)[nH]c(SCc2cccc(F)c2)n1` was 3.23% (inactive); that for `CC(NC(=O)c1cc(=O)[nH]c2ccccc12)c1ccc(F)cc1F` (configuration not stated) was -7% (inactive); that for `CC(=O)Nc1ccc(N2C(=O)CCC2=O)cc1C` was 1.44% (inactive).
Regarding `Cc1ccc2[nH]c(C(=O)O)c(NC(=O)c3ccccc3[N+](=O)[O-])c2c1`, the inhibition was 4.63% (inactive).
In the case of `Cc1cc(C(=O)CSc2nc(N)cc(=O)[nH]2)c(C)n1CCc1ccc(Cl)cc1` it was 23.8% (active); in that of `Cc1ccc(C(NC(=O)N2CCCC2)C(Cl)(Cl)Cl)cc1F` (configuration not stated), 0.88% (inactive).
The value for `Cc1nn(C)cc1C(=O)c1ccccc1` was -3.44% (inactive); that for `Cn1c(=O)cc(OCC(=O)N2CCN(c3ccccc3F)CC2)c2ccccc21` was -3.43% (inactive); that for `C=CCN(C(=O)Nc1ccc2oc(C)nc2c1)c1ccccc1` was 39.8% (active).
As to `Cc1nc2ccccc2nc1N/N=C/c1ccc(O)cc1O`, the inhibition is -3.07% (inactive).
In the case of `CC(C)C(=O)NC(=S)Nc1ccccc1F` it was 5.01% (inactive); in that of `Cc1cc(C(=O)CSc2nc(N)cc(=O)[nH]2)c(C)n1-c1cccc(F)c1`, 3.24% (inactive); in that of `Cc1nn(C)cc1N1C(=O)c2cccc3c(N)ccc(c23)C1=O`, 26.9% (active).
In the case of `CCCCNC(=S)NNC(=O)c1cc(C)on1` it was -2.6% (inactive).
The value for `CCn1c(SCC(=O)Nc2sc(C)c(C)c2C#N)nnc1C1CC1` was -2.74% (inactive); that for `COC(=O)CCCC1=CC2=CC(=O)C(C)(OC(=O)c3cccs3)C(=O)C2=CN1c1cccc(C#N)c1` (configuration not stated) was 4.64% (inactive).
On to `COc1ccccc1OCCCCCCN1CCN(C)CC1`, for which the inhibition was -0.69% (inactive).
In the case of `COc1ccc(C2NC(=S)NC3=C2CCc2ccccc23)cc1OC` (configuration not stated) it was 19.6% (active).
